From PubChem
Shown are actives, neighbours in structure and some others; about 5.1% of the full set was active somewhere.
TMEM16A act: mouse TMEM16A channel activation, primary screen. Q8BHY3. HEK293 TMEM16A/YFP-H148Q/I152L, iodide quench fluorescence; stronger effect = lower value. B-score at 10 µM. 0.3% of 340,000 active;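 active means fluorescence-ratio B-score plate-corrected deviation score at least 3 library SD below zero, with starting fluorescence score within 5 deviations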;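 further: channel opened by trigger with iodide after compound preincubation; score built on the fluorescence ratio of max minus min over baseline; more negative score means more quench and so TMEM16A activation or potentiation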
Target sequence (Q8BHY3 whole entry, looked up): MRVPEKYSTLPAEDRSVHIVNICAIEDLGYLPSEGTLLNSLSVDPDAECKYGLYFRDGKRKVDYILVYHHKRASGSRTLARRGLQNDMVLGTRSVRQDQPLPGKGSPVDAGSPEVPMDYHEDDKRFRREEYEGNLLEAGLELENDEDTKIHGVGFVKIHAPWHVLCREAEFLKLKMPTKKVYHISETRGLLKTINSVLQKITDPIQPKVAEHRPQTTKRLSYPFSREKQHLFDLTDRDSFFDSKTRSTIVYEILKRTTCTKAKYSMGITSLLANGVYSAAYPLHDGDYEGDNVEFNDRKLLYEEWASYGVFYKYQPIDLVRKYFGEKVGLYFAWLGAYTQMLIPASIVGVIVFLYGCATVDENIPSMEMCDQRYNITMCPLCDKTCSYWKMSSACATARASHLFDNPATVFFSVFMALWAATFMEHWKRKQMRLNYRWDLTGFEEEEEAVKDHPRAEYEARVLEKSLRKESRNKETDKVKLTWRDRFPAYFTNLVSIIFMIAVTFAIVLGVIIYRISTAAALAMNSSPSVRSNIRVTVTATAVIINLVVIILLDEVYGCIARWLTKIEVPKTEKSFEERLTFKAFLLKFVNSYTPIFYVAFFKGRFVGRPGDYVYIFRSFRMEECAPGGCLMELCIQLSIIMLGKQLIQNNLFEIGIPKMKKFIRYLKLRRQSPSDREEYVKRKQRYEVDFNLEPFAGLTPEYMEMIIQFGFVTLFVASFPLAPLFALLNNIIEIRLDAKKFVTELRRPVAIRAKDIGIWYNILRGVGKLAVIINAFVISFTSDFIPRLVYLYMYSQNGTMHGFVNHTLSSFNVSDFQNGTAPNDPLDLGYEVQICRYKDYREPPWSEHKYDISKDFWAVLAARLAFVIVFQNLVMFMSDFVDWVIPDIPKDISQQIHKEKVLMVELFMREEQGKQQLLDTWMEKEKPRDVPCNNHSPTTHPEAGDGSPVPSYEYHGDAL
CRFR2-BP ag: CRF-BP/CRF-R2 complex agonism; activation, % at 13.2 µM; HEK293 CRF-R2/CRF-BP, calcium dye fluorescence (FLIPR); percent of saturating CRF peptide response; 0.46% of 350,000 active;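 active means activation of at least 50%, plus an integration ratio under a set limit after plate pattern correction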
GRIN3A LBD mod: NR3A (human) ligand-binding domain modulation; NR3A LBD differential scanning fluorimetry, Tm shift; 0% = protein alone, 100% = glycine-bound protein; Tm shift relative to glycine control, % at 25 µM; 2.5% of 340,000 active;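 active means melting temperature shift of at least 10% of the positive control shift, at one fixed dose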
CRFBP-R2 block: antagonists of CRF-binding protein/CRF-R2 receptor complex; 0.59% of 350,000 active; inhibition, % at 11.8 µM; HEK293 CRF-R2/CRF-BP, CRF-induced calcium fluorescence;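 active means inhibition of the ligand-induced calcium signal above about 50% at the single tested concentration, limit read from the data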
TMEM16A inh: blocks the mouse calcium-activated chloride channel TMEM16A. Q8BHY3. HEK293 TMEM16A/YFP iodide influx fluorescence, ionomycin. normalized B-score (activity score, 25-100; higher = stronger inhibition) at 10 µM. 1.2% of 310,000 active. AID 588511;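 active means ratio plate-corrected score three or more library SD toward inhibition, starting fluorescence score within five deviations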;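 further: score derived from kinetic fluorescence span divided by baseline fluorescence per well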
MPTP inh: permeability transition pore inhibition; isolated mouse mitochondria, Ca2+ swelling absorbance, 30 min; inhibition, % at 10 µM; 1.4% of 360,000 active;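 active means inhibition of 50% or more, scaled per plate between neutral and stimulator controls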
Numbers stand for hits; n = inactive; x = no result given.

SMILES	TMEM16A act	CRFR2-BP ag	GRIN3A LBD mod	CRFBP-R2 block	TMEM16A inh	MPTP inh
Cc1[nH]n(C(N)=S)c(=O)c1N=Nc1ccc([N+](=O)[O-])cc1Cl	n	n	n	n	n	n
Cc1cccc(NC(=O)c2nc[nH]c2C(=O)Nc2cccc(C)c2)c1	n	n	n	n	n	n
COc1ccc(Cl)cc1NC(=O)COC(=O)C1CC(=O)N(Cc2ccccc2)C1 (stereo not drawn)	n	n	n	n	x	n
COC(=O)N1CCCCC1c1cc(C(=O)N2CCOCC2)no1 (stereo not drawn)	x	x	x	x	x	n
Cc1ccc(Nc2nc3ccccc3s2)cc1	n	n	22.0	n	n	n
CCOC(=O)C1=C(c2ccccc2)N=c2s/c(=C\c3cccc(O)c3)c(=O)n2C1c1cccs1 (stereo not drawn)	n	n	14.1	n	n	n
COC(=O)c1ccc2nc(NC(=O)C(C)C)sc2c1	n	n	n	n	n	n
COc1cccc(/C(C)=N/N=C(\C)c2cccc(OC)c2)c1	n	n	n	n	n	n
Nc1nc2ccccc2n1C(=O)c1ccccc1	n	n	n	n	n	n
O=C1N/C(=C/c2ccc(N3CCOCC3)o2)C(=O)N1c1cccc(Cl)c1	n	n	n	70	n	n
O=c1[nH]c(Nc2ccccc2)cc2ccccc12	n	63	n	n	n	n
Cc1ccc2c(c1)C1CN(C)CCC1N2C(=O)COc1ccccc1F (stereo not drawn)	n	n	n	n	n	n
CC(=O)Nc1ccc(OCC[n+]2cccc(C(N)=O)c2)cc1	n	n	n	60.9	n	n
COc1ccc(NS(=O)(=O)c2cccs2)c(OC)c1	n	n	15	n	n	n
CCOc1ccc(C2Nc3ccc4ccccc4c3-c3c2c(=O)oc2ccccc32)cc1 (stereo not drawn)	n	n	14	n	n	n
Cc1cc(Cl)ccc1OCC(=O)Nc1cccnc1	n	n	n	n	n	n
Cc1cccc(NS(=O)(=O)c2ccc(C)c(C(=O)NCC(c3cccs3)N3CCOCC3)c2)c1 (stereo not drawn)	n	n	n	n	x	n
COc1ccc(CCNC(=O)c2cnn3ccccc23)c(OC)c1OC	n	n	n	n	n	n
N#Cc1nc(-c2ccc(OCc3ccc(Cl)cc3)cc2)oc1NCCCn1ccnc1	n	n	17	n	n	n
O=C(CCOc1ccccc1)Nc1ccc([N+](=O)[O-])cc1	n	n	n	67.0	n	n
COc1ccc(C(=O)N2CCCC(Nc3ccc(C)c(C)c3)C2)c(OC)n1 (stereo not drawn)	n	n	31.7	n	n	n
CCc1ccc(-c2cc(C)no2)cc1S(=O)(=O)Nc1cc(C)on1	n	n	31	n	n	n
CC1(C)CC(=O)C(C=NCCN2CCN(C(=O)CCl)CC2)=C(O)C1	n	n	n	n	n	n
Cc1ccc(NC(=O)Nc2ccc3c(c2)OCO3)c(OC(F)F)c1	n	n	n	n	n	n
Oc1ccc(/C=N/N2CCCCC2)c(O)c1	n	n	33.4	n	n	n
SMILES	TMEM16A act	CRFR2-BP ag	GRIN3A LBD mod	CRFBP-R2 block	TMEM16A inh	MPTP inh
CCCc1c(C)c2ccc(OCC(C)=O)cc2oc1=O	n	n	11.7	n	n	n
CC(CCc1ccccc1)N(C)CC(O)c1cccc([N+](=O)[O-])c1 (stereo not drawn)	n	n	n	n	n	n
CN(C(=O)CSc1nc2ccccc2n1CCc1ccccc1)C1CCS(=O)(=O)C1 (stereo not drawn)	n	n	14.4	n	n	n
COC(=O)c1ccc(NC(=O)Nc2ccc3c(c2)OCO3)cc1	n	n	24	n	n	n
CC(C)NC(=S)N=Nc1c(O)[nH]c2ccc([N+](=O)[O-])cc12	n	n	18	n	n	n
CC(=O)Nc1cc2c(cc1[N+](=O)[O-])-c1ccccc1C2=NO	n	n	n	n	x	n
C[C@@H]1O[C@@H](OC[C@H]2O[C@@H](Oc3cc(O)c4c(=O)cc(-c5ccc(O)c(O)c5)oc4c3)[C@H](O)[C@@H](O)[C@@H]2O)[C@H](O)[C@H](O)[C@H]1O	n	n	n	n	x	n
O=C(NN=Cc1c(O)ccc2ccccc12)c1ccncc1	n	148.7	n	n	x	n
Cc1[nH]n(-c2nc(-c3ccc(Cl)cc3)cs2)c(=O)c1N=Nc1ccc(O)cc1	n	n	19	n	n	n
CCC(=O)N1CCN(CCN=CC2=C(O)CC(C)(C)CC2=O)CC1	n	n	13	n	n	n
Cc1ccc(N2C(=O)CSCC2=O)cc1	n	n	n	n	n	n
CCCCN(C)c1c(C)nc2ccc(C(=O)N3CCN(C(C)=O)CC3)cn12	x	x	x	x	x	n
CC(=O)Nc1cccc(-n2nnc(SCC(=O)c3ccccc3)n2)c1	n	n	n	n	n	n
COc1ccc(S(=O)(=O)NCc2ccc(C(=O)NCc3cccnc3)cc2)cc1	x	x	x	x	n	x
O=C(N/N=C/c1ccc(-c2ccc(S(=O)(=O)Nc3ncccn3)cc2)o1)c1cc2ccccc2cc1O	n	n	n	n	100	n
CCCOc1c(Br)cc(C(=O)OCC(=O)NC2CC2)cc1OC	n	n	n	n	n	n
CCn1cc(C(=O)NCCCN2CCCC(C)C2)c(=O)c2cc(S(=O)(=O)N(C)C3CCCCC3)ccc21 (stereo not drawn)	n	n	n	n	n	n
COc1ccc(-n2cnc3cc(NS(=O)(=O)c4ccccc4)ccc32)cc1	n	n	n	n	n	n
Nc1ccccc1C#CC(=O)c1ccccc1	n	n	n	n	n	n
Cc1ccc(NC(=O)/C(C#N)=C/c2ccsc2)c(C)c1	n	n	11.5	n	n	n
O=C1/C(=C/c2ccccc2O)SC(=S)N1Cc1cccnc1	n	n	n	n	n	n
C/C(=N\NC(=O)c1nnn(-c2nonc2N)c1CN(C)c1ccccc1)c1cccs1	n	n	11	n	n	n
Cc1nc(-c2ccc(F)cc2)c(CC(=O)N(C)CC(=O)Nc2ccc(Cl)c(C(F)(F)F)c2)s1	n	n	12	n	x	n
COC(=O)[C@H](Cc1ccc(O)cc1)NC(=O)Cn1cnc2c(OCc3ccccc3)ncnc21	x	n	n	n	x	n
Cc1ccc2cc(/C=N/Nc3nc4ccccc4[nH]3)c(Cl)nc2c1	n	n	11.7	n	x	n
COc1ccc(N/C=C/C(=O)c2ccc(C)cc2)c([N+](=O)[O-])c1	-7.15	n	20.4	n	n	n
Fc1ccc2[nH]c3c(c2c1)CN(C(=S)NCc1ccccc1)CC3	n	n	29.1	n	n	n
Cc1ccc(S(=O)(=O)NCC(c2ccco2)N2CCc3ccccc32)cc1 (stereo not drawn)	n	n	15	n	n	n
COc1ccc(OCc2cc(C(=O)NCC(C)Oc3cccnc3)no2)c(Cl)c1 (stereo not drawn)	n	n	n	n	n	n
